Bioassay records (PubChem)
RORgamma inh – qHTS for inhibitors of ROR gamma transcriptional activity | Nuclear receptor ROR-gamma (Mus musculus), P51450 | Drosophila S2 Gal4-RORgamma UAS-luciferase reporter, 20 h | Potency, µM (top dose mostly 53.6 µM), inactives show at the top dose activity change, negative = inhibition, hits mostly inhibitors | hit rate 5.4% among 310,000 | AID 2551, 2010; further: on the % scale 0 is the no-effect control and ±100 the full control effect; nearly all actives have a fitted effect of over 60% in size
Target sequence (P51450 whole entry, looked up, the tested form may be a part): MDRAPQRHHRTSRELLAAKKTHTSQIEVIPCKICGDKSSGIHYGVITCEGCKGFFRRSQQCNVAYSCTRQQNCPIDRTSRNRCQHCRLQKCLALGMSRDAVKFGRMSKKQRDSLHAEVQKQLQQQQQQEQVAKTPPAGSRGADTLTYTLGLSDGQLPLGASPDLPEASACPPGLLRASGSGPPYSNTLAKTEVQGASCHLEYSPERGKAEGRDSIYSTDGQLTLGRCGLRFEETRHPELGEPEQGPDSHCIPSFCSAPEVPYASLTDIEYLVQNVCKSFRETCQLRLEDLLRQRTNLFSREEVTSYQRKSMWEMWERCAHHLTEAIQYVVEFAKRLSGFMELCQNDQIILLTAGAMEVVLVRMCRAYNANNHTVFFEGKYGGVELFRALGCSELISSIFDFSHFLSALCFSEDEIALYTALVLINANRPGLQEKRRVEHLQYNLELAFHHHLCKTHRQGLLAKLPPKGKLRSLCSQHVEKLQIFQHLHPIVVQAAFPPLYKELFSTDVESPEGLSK
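Luciferase reporter read in Schneider cells carrying Gal4-RORγ (mouse) and UAS-Photinus luciferase; cells given compound 1 h before 700 uM copper sulfate induction, then incubated 20 h at ambient temperature.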
VP16 counter – VP16 counterscreen qHTS for inhibitors of ROR gamma transcriptional activity. hit rate 3.5% among 310,000. Drosophila S2 Gal4-VP16 UAS-luciferase, luminescence, 20 h. Potency, µM (highest dose often 53.6 µM), for inactives: top-dose activity, negative = inhibition, actives largely listed as inhibitors;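 further: Gal4-VP16 expression switched on by copper sulfate through the metallothionein promoter; on the % scale 0 is the no-effect control and ±100 the full control effect; nearly all actives have a fitted effect of over 50% in size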
ATXN2 expr inh – Primary qHTS for Inhibitors of ATXN expression; hit rate 0.72% among 360,000; Potency, µM (titrated, usually from 57 µM), inactives show at the top dose activity change, negative = inhibition, hits mostly inhibitors; HEK-293 ATXN2-luciferase reporter, luminescence, 24 h; further: on the % scale 0 is the no-effect control and ±100 the full control effect; nearly all actives have a fitted effect of over 55% in size
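ATXN2-luciferase reporter cells (luciferase flanked by upstream and downstream ATXN2 gene portions) were treated 24 h at 37 °C with compounds at up to 57 uM. SteadyGlo luminescence gave expression; GF-AFC fluorescence gave viability.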
HepG2 tox – qHTS for Inhibitors of TGF-b: Cytotox Counterscreen; HepG2 CAGA-GFP viability, ATP luminescence, 18 h; Potency, µM (titrated, usually from 46.1 µM), for inactives: at the top dose activity change, negative = cytotoxicity, usual class: cytotoxic; hit rate 0.76% among 410,000
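CellTiter-Glo luminescence gave cytotoxicity after 18 hours at 37 degrees C. The cells were HepG2 CAGA-GFP in 1% FBS DMEM, stimulated with 500 pg/mL TGF-beta after compound addition. %Activity was normalised to no-cell wells (complete cell-killing) and DMSO (no toxicity), and curves were fitted and classified.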
S2 tox – Viability Counterscreen for Primary qHTS for Inhibitors of ATXN expression | S2 cells (HEK-293 line with an ATXN2-luciferase reporter) viability, CellTiter-Fluor protease fluorescence, 24 h | Potency, µM (doses to about 56.7 µM), actives largely listed as cytotoxic | hit rate 0.49% among 400,000 | AID 651635, 2014; further: nearly all actives have a fitted effect of over 40% in size
TGFb SMAD3 inh – qHTS for Inhibitors of TGF-b; HepG2 CAGA-GFP TGF-b/SMAD3 reporter, GFP fluorescence, 18 h; TGF-beta stimulated, 500 pg/mL final; Potency, µM (series often up to 46.1 µM), for inactives: at the top dose activity, negative = inhibition, most hits filed as inhibitors; hit rate 1.2% among 410,000; further: on the % scale 0 is the no-effect control and ±100 the full control effect; nearly all actives have a fitted effect of over 65% in size
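Cell-based qHTS in HEPG2 carrying a CAGA-GFP Smad reporter; compounds added before 500 pg/mL final TGF-beta, 18 h incubation at 37 degrees C, GFP fluorescence quantified per cell by imaging cytometry.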
An asterisk follows results filed as active; [ ] = another dose, or the depositor's remark. The list is not random: actives were taken first. Their share in the collection is about 6.3%. The call rests on the fitted dose curve; in most records, active means well fitted curve in the direction sought with a large enough effect; inconclusive means small, poorly fitted or top-dose-only effect, or another doubt; inactive means no such curve, though single readings can be large; an effect the other way counts as inactive or inconclusive. Potency means the concentration at half of the fitted maximal effect.

Results for O=C(CCn1c(=O)c2cccn2c2cccnc21)N1CCN(c2ccc(F)cc2)CC1 ?
HepG2 tox: -3%; TGFb SMAD3 inh: -52%

Results for COc1ccc(-n2c(=S)[nH]c3cc(C(=O)Nc4cc(C(N)=O)ccc4OC)ccc3c2=O)c(OC)c1 ?
RORgamma inh: -56%; VP16 counter: -3%; ATXN2 expr inh: -18%; HepG2 tox: -13%; S2 tox: inactive; TGFb SMAD3 inh: -6%

What do the screens show for `COc1ccccc1CN(C)C[C@@H]1OCc2cnnn2CCCC(=O)N([C@H](C)CO)C[C@H]1C`?
ATXN2 expr inh: -3%; HepG2 tox: 9%; S2 tox: inactive; TGFb SMAD3 inh: -5%

How did CCN(CC)c1ccc(-c2nc(-c3ccccn3)no2)cc1[N+](=O)[O-] do in these assays?
ATXN2 expr inh: 21%; HepG2 tox: 1%; S2 tox: inactive; TGFb SMAD3 inh: 3%

What do the screens show for `O=C(CCc1ccccc1)NC(=S)Nc1cccc(Br)c1`?
RORgamma inh: 11µM*; VP16 counter: inconclusive; ATXN2 expr inh: 15%; HepG2 tox: 13%; S2 tox: inactive; TGFb SMAD3 inh: -17%

What do the screens show for `CC1CCN(c2ccc(-c3ccc(NC(=O)C(F)(F)F)cc3)nn2)CC1`?
RORgamma inh: 5.6µM*; VP16 counter: -29%; ATXN2 expr inh: inconclusive; HepG2 tox: -10%; S2 tox: inactive; TGFb SMAD3 inh: -3%

How did Fc1ccc2[nH]c3c(NCCN4CCOCC4)ncnc3c2c1 do in these assays?
RORgamma inh: inconclusive; VP16 counter: 13µM*; ATXN2 expr inh: -36%; HepG2 tox: -24%; S2 tox: inconclusive; TGFb SMAD3 inh: 3%

What do the screens show for `COc1ccc(-c2nc3n(c2C)Cc2ccccc2-3)cc1`?
RORgamma inh: 11µM*; VP16 counter: -13%; ATXN2 expr inh: 76%; HepG2 tox: -8%; S2 tox: inconclusive; TGFb SMAD3 inh: -12%

How did COC(=O)c1cccc(Oc2cccc(C(F)(F)F)c2)n1 do in these assays?
RORgamma inh: 0%; VP16 counter: 6%; HepG2 tox: -3%; S2 tox: inactive; TGFb SMAD3 inh: -2%

How did Cc1cc(Br)cc(/C=N/NC(=O)c2ccc3c(c2)OCO3)c1O do in these assays?
RORgamma inh: 2.5µM*; VP16 counter: 3.5µM*; HepG2 tox: 1.8µM*; S2 tox: inconclusive; TGFb SMAD3 inh: 5.6µM*

How did CCCn1c(N)c(C(=O)CSc2nc3ccccc3c(=O)n2Cc2ccccc2)c(=O)[nH]c1=O do in these assays?
RORgamma inh: 5µM*; VP16 counter: inconclusive; ATXN2 expr inh: inconclusive; HepG2 tox: 2%; S2 tox: inconclusive; TGFb SMAD3 inh: -20%

Results for CNCc1nc(-c2ccc[nH]2)c2cc(Cl)ccc2n1 ?
HepG2 tox: -35%; TGFb SMAD3 inh: 1%

Results for CN(C)CCNC(=O)c1cccc2ccc(-c3ccc(-c4ccccc4)cc3)nc12 ?
ATXN2 expr inh: -14%; HepG2 tox: -92%; S2 tox: 27µM*; TGFb SMAD3 inh: -15%

What do the screens show for `CCOC(=O)c1c(S(=O)(=O)N2CCC(C(=O)NCc3cccc(OC)c3)CC2)c(C)n(C)c1C`?
ATXN2 expr inh: 10%; HepG2 tox: -19%; S2 tox: inactive; TGFb SMAD3 inh: inconclusive

How did Nc1c(C(=O)NCc2ccc(F)cc2)c2nc3ccccc3nc2n1CCCN1CCOCC1 do in these assays?
RORgamma inh: -85%; VP16 counter: inconclusive; ATXN2 expr inh: inconclusive; HepG2 tox: 18µM*; S2 tox: inactive; TGFb SMAD3 inh: inconclusive

Results for O=C(/C=C/c1ccccc1)NC(NC(=S)Nc1ccc(Cl)cc1)C(Cl)(Cl)Cl (stereo not drawn) ?
RORgamma inh: inconclusive; VP16 counter: 10µM*; ATXN2 expr inh: inconclusive; HepG2 tox: -39%; S2 tox: inactive; TGFb SMAD3 inh: inconclusive

What do the screens show for `Cc1cc(O)c(C)c(C)c1O`?
ATXN2 expr inh: -2%; S2 tox: inactive

What do the screens show for `Cc1ccc(CNC(=O)c2c(Nc3ccccc3C)sc(C(=O)c3ccc(F)cc3)c2N)cc1`?
ATXN2 expr inh: inconclusive; HepG2 tox: 16µM*; S2 tox: inconclusive; TGFb SMAD3 inh: 18µM*

How did O=C(CSc1nnc(SCc2cccc3ccccc23)s1)N/N=C/c1c[nH]c2ccccc12 do in these assays?
RORgamma inh: -29%; VP16 counter: -7%; ATXN2 expr inh: 7%; HepG2 tox: -4%; S2 tox: inactive; TGFb SMAD3 inh: inconclusive

Results for Cc1ncc(CO)c(/C=N/NC(=O)c2ccc(Br)cc2)c1O ?
RORgamma inh: 11µM*; VP16 counter: inconclusive

How did Cc1ccc(S(=O)(=O)NCC(=O)OCC(=O)Nc2ccc3c(c2)OCCO3)cc1 do in these assays?
ATXN2 expr inh: 2%; HepG2 tox: 6%; S2 tox: inactive; TGFb SMAD3 inh: 9%

Results for CN=C1S/C(=C\c2cc(C)n(-c3ccccc3F)c2C)C(=O)N1C ?
RORgamma inh: inconclusive; VP16 counter: 18µM*; ATXN2 expr inh: -1%; HepG2 tox: 11%; S2 tox: inactive; TGFb SMAD3 inh: inconclusive

What do the screens show for `Cc1ccccc1NC(=S)N1CCN(Cc2ccccc2)CC1`?
RORgamma inh: inconclusive; VP16 counter: inconclusive; ATXN2 expr inh: -6%; HepG2 tox: 12%; S2 tox: inactive; TGFb SMAD3 inh: -3%

What do the screens show for `O=C1c2cccc3c(N4CCCCC4)ccc(c23)C(=O)N1c1ccccn1`?
RORgamma inh: inconclusive; VP16 counter: 2%; ATXN2 expr inh: -6%; HepG2 tox: 4%; S2 tox: inactive; TGFb SMAD3 inh: 76%

How did C[C@H](C(=O)O)c1ccc2cc(O)ccc2c1 do in these assays?
RORgamma inh: -23%; VP16 counter: -11%

Results for CC(C)(C)C(=O)Nc1ccc(-c2nc3ccccc3s2)cc1 ?
ATXN2 expr inh: -77%; HepG2 tox: -3%; S2 tox: inactive; TGFb SMAD3 inh: 37%

Results for COc1ccccc1-c1cn[nH]c1-c1ccc(OCc2ccccc2)cc1O ?
RORgamma inh: 6.3µM*; VP16 counter: inconclusive; ATXN2 expr inh: -7%; HepG2 tox: -96%; S2 tox: inactive; TGFb SMAD3 inh: inconclusive
